# Test results taken from PubChem BioAssay (NCATS).
# Records with an inconclusive call do not appear. Where a call stands in place of a potency, no number is given. The source made the active and inactive calls. The call rests on the fitted dose curve; in most records, active means well fitted curve in the direction sought with a large enough effect; inconclusive means small, poorly fitted or top-dose-only effect, or another doubt; inactive means no such curve, though single readings can be large; an effect the other way counts as inactive or inconclusive.
# What was measured:
# [1] = S16 Schwann cell viability assay (CellTiter-Glo assay) (AID 624031);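 further: cellular ATP luminescence as a viability measure; nearly all actives have a fitted effect of over 70% in size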
# Procedure, shortened: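 CellTiter-Glo ATP luminescence counter-screen in untransfected S16 rat Schwann cells, 24h compound exposure at 37 degree Celsius after overnight seeding (500-750 cells/well); response scaled between cell-free wells and DMSO (0% activity), curves classed by r2 and magnitude.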
# [2] = test system: 7G8; test: qHTS profiling for inhibitors of Plasmodium falciparum proliferation (AID 504749); further: nearly all actives have a fitted effect of over 60% in size; further: potency means the concentration at half of the fitted maximal effect; settings: P. falciparum in erythrocytes, SYBR Green DNA, 72 h; series mostly up to 12.8 µM
# Procedure, shortened: (§1)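 Fluorescence of SYBR Green-bound parasite DNA, read at 485/535 nm, served as the growth measure. Infected erythrocytes were cultured with compound 72 h; artemisinin (0.29 uM) and DMSO wells defined the normalization range.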
# [3] = test system: ATS189; test: as above; settings: P. falciparum in erythrocytes, SYBR Green DNA, 72 h; series mostly up to 12.8 µM
# Procedure, shortened: as §1
# [4] = test system: CP185; test: as above; settings: P. falciparum in erythrocytes, SYBR Green DNA, 72 h; series mostly up to 12.8 µM
# Procedure, shortened: as §1
# [5] = test system: CP191; test: as above; settings: P. falciparum in erythrocytes, SYBR Green DNA, 72 h; series mostly up to 12.8 µM
# Procedure, shortened: as §1
# [6] = test system: CP201; test: as above; settings: P. falciparum in erythrocytes, SYBR Green DNA, 72 h; series mostly up to 12.8 µM
# Procedure, shortened: as §1
# [7] = test system: CP247; test: as above; settings: P. falciparum in erythrocytes, SYBR Green DNA, 72 h; series mostly up to 12.8 µM
# Procedure, shortened: as §1
# [8] = test system: CP256; test: as above; settings: P. falciparum in erythrocytes, SYBR Green DNA, 72 h; series mostly up to 12.8 µM
# Procedure, shortened: as §1
# [9] = test system: CP325; test: as above; settings: P. falciparum in erythrocytes, SYBR Green DNA, 72 h; series mostly up to 12.8 µM
# Procedure, shortened: as §1
# [10] = test system: CP329; test: as above; settings: P. falciparum in erythrocytes, SYBR Green DNA, 72 h; series mostly up to 12.8 µM
# Procedure, shortened: as §1
# [11] = test system: CP335; test: as above; settings: P. falciparum in erythrocytes, SYBR Green DNA, 72 h; series mostly up to 12.8 µM
# Procedure, shortened: as §1
# [12] = test system: DFO2036; test: as above; settings: P. falciparum in erythrocytes, SYBR Green DNA, 72 h; series mostly up to 12.8 µM
# Procedure, shortened: as §1
# [13] = test system: Dd2; test: as above; settings: P. falciparum in erythrocytes, SYBR Green DNA, 72 h; series mostly up to 12.8 µM
# Procedure, shortened: as §1
# [14] = test system: ECU; test: as above; settings: P. falciparum in erythrocytes, SYBR Green DNA, 72 h; series mostly up to 12.8 µM
# Procedure, shortened: as §1
# [15] = test system: HB3; test: as above; settings: P. falciparum in erythrocytes, SYBR Green DNA, 72 h; series mostly up to 12.8 µM
# Procedure, shortened: as §1
# [16] = test system: N140; test: as above; settings: P. falciparum in erythrocytes, SYBR Green DNA, 72 h; series mostly up to 12.8 µM
# Procedure, shortened: as §1
# [17] = test system: PC15; test: as above; settings: P. falciparum in erythrocytes, SYBR Green DNA, 72 h; series mostly up to 12.8 µM
# Procedure, shortened: as §1
# [18] = test system: SC27B; test: as above; settings: P. falciparum in erythrocytes, SYBR Green DNA, 72 h; series mostly up to 12.8 µM
# Procedure, shortened: as §1
# [19] = test system: TAB113; test: as above; settings: P. falciparum in erythrocytes, SYBR Green DNA, 72 h; series mostly up to 12.8 µM
# Procedure, shortened: as §1
# [20] = test system: TAB165; test: as above; settings: P. falciparum in erythrocytes, SYBR Green DNA, 72 h; series mostly up to 12.8 µM
# Procedure, shortened: as §1
SMILES,Potency [1],Potency [2],Potency [3],Potency [4],Potency [5],Potency [6],Potency [7],Potency [8],Potency [9],Potency [10],Potency [11],Potency [12],Potency [13],Potency [14],Potency [15],Potency [16],Potency [17],Potency [18],Potency [19],Potency [20]
COc1ccccc1OC[C@H](O)COC(N)=O,inactive,inactive,inactive,inactive,inactive,inactive,inactive,inactive,inactive,inactive,inactive,inactive,inactive,inactive,inactive,inactive,inactive,inactive,inactive,inactive
O=C(O)/C=C\c1ccc(Cn2ccnc2)cc1,inactive,inactive,inactive,inactive,inactive,inactive,inactive,inactive,inactive,inactive,inactive,inactive,inactive,inactive,inactive,inactive,inactive,inactive,inactive,inactive
CC1(C)O[C@@H]2C[C@H]3[C@H]4C[C@H](F)C5=CC(=O)C=C[C@@]5(C)[C@@H]4[C@H](O)C[C@]3(C)[C@]2(C(=O)CO)O1,inactive,inactive,inactive,inactive,inactive,inactive,inactive,inactive,inactive,inactive,inactive,inactive,inactive,inactive,inactive,inactive,inactive,inactive,inactive,inactive
C[C@H](NCCc1ccc(O)cc1)[C@@H](O)c1ccc(O)cc1,inactive,inactive,inactive,inactive,inactive,inactive,inactive,inactive,inactive,inactive,inactive,inactive,inactive,inactive,inactive,inactive,inactive,inactive,inactive,inactive
COc1c(O)cc2c(c1O)[C@@H]1O[C@@H](CO)[C@@H](O)[C@@H](O)[C@@H]1OC2=O,inactive,inactive,inactive,inactive,inactive,inactive,inactive,inactive,inactive,inactive,inactive,inactive,inactive,inactive,inactive,inactive,inactive,inactive,inactive,inactive
CCN(CC)CC#CCOC(=O)[C@@](O)(c1ccccc1)C1CCCCC1,inactive,8.91 µM (active),,,,,,,inactive,,,,,12.6 µM (active),inactive,inactive,,inactive,inactive,
CCN(CC)CCC[C@H](C)Nc1ccnc2cc(Cl)ccc12,inactive,1 µM (active),,4.47 µM (active),8.91 µM (active),12 µM (active),,8.91 µM (active),7.57 µM (active),15.1 µM (active),12 µM (active),3.98 µM (active),10 µM (active),2.24 µM (active),316 nM (active),11.2 µM (active),2.51 µM (active),,,5.62 µM (active)
O=c1[nH]c(=O)n([C@@H]2C[C@H](O)[C@H](CO)O2)cc1I,inactive,inactive,inactive,inactive,inactive,inactive,inactive,inactive,inactive,inactive,inactive,inactive,inactive,inactive,inactive,inactive,inactive,inactive,inactive,inactive
CN[C@@H]1[C@H](O[C@@H]2O[C@H](CO)[C@@H](N)[C@H](O)[C@@H]2O)O[C@H]2C[C@@H](N)[C@@H](O[C@H]3[C@@H](O)[C@H](O)[C@H](N)C[C@@H]3N)O[C@H]2[C@H]1O,inactive,inactive,inactive,inactive,inactive,inactive,inactive,inactive,inactive,inactive,inactive,inactive,inactive,inactive,inactive,inactive,inactive,inactive,inactive,inactive
NC(=O)OC[C@H](O)COc1ccc(Cl)cc1,inactive,inactive,inactive,inactive,inactive,inactive,inactive,inactive,inactive,inactive,inactive,inactive,inactive,inactive,inactive,inactive,inactive,inactive,inactive,inactive
CC(=O)N(CC(O)CN(C(C)=O)c1c(I)c(C(=O)NC[C@@H](O)CO)c(I)c(C(=O)NC[C@@H](O)CO)c1I)c1c(I)c(C(=O)NC[C@@H](O)CO)c(I)c(C(=O)NC[C@@H](O)CO)c1I,inactive,inactive,inactive,inactive,inactive,inactive,inactive,inactive,inactive,inactive,inactive,inactive,inactive,inactive,inactive,inactive,inactive,inactive,inactive,inactive
COCCc1ccc(OC[C@H](O)CNC(C)C)cc1,inactive,inactive,inactive,inactive,inactive,inactive,inactive,inactive,inactive,inactive,inactive,inactive,inactive,inactive,inactive,inactive,inactive,inactive,inactive,inactive
CN(N=O)C(=O)N[C@H]1[C@@H](O)[C@H](O)[C@H](CO)O[C@@H]1O,inactive,inactive,inactive,inactive,inactive,inactive,inactive,inactive,inactive,inactive,inactive,inactive,inactive,inactive,inactive,inactive,inactive,inactive,inactive,inactive
